Data published in PubChem BioAssay.
Calls of active or inactive are those of the source.

Key:
[1] = tested on: Plasmodium falciparum Sir2 (PF13_0152, Sir2A); assay: pfSir2 binders on small-molecule microarrays, primary screen, biochemical, small-molecule microarray, 635 nm fluorescence (AID 1098); settings: small-molecule microarray binding, fluorescence 635 nm; higher = more signal;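 further: score merges spot fluorescence intensity with its signal-to-noise ratio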
[2] = small-molecule microarray binders of probe aDKK1, primary screen, biochemical, biotinylated probe, 635/667 nm fluorescence (AID 1099); settings: higher = more signal;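 further: score merges 667nm spot fluorescence with signal to noise across triplicate slides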
[3] = small-molecule microarray binders of probe aCHRDL2, primary screen, biochemical, biotinylated probe, 635/667 nm fluorescence (AID 1100); settings: higher = more signal
[4] = splicing luciferase reporter signal modulators, primary screen, spliceosome inhibition project, cell-based, HEK293, splice +/- reporter (AID 1101); settings: luminescence, 24 h, higher = more signal, called active from +8 up or from −8 down;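 further: HEK293 cells carrying a splicing-competent luciferase reporter gene; test concentration not given here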
[5] = biological target: Fibroblast growth factor 10 (Homo sapiens) (UniProt O15520); assay: FGF10 binders on small-molecule microarrays, primary screen, biochemical, small-molecule microarray, 635 nm fluorescence (AID 1102); settings: FGF10 binding, fluorescence 635 nm, higher = more signal
Fibroblast growth factor 10 (Homo sapiens), sequence (O15520 whole entry, looked up): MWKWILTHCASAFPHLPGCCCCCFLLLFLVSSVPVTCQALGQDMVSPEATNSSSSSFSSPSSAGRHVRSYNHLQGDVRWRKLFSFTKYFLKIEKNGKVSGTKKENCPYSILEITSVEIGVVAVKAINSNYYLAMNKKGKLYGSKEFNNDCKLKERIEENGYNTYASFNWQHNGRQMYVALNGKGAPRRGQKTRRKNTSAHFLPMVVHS

[6] = tested on: glycogen synthase kinase-3 (GSK3A per assay name; protocol says GSK3B); assay: GSK3 binders on small-molecule microarrays, primary screen, biochemical, small-molecule microarray, 635 nm fluorescence, GSK3A (AID 1103); settings: small-molecule microarray binding, fluorescence 635 nm; higher = more signal; further: the record names both GSK3A and GSK3B
[7] = biological target: Epidermal growth factor receptor (Homo sapiens) (UniProt P00533); assay: EGFR binders on small-molecule microarrays, primary screen, biochemical, small-molecule microarray, 635 nm fluorescence (AID 1104); settings: EGFR binding, higher = more signal;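 further: score merges 667 nm emission intensity with spot signal to noise over triplicate slides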
Epidermal growth factor receptor (Homo sapiens), sequence (P00533 whole entry, looked up): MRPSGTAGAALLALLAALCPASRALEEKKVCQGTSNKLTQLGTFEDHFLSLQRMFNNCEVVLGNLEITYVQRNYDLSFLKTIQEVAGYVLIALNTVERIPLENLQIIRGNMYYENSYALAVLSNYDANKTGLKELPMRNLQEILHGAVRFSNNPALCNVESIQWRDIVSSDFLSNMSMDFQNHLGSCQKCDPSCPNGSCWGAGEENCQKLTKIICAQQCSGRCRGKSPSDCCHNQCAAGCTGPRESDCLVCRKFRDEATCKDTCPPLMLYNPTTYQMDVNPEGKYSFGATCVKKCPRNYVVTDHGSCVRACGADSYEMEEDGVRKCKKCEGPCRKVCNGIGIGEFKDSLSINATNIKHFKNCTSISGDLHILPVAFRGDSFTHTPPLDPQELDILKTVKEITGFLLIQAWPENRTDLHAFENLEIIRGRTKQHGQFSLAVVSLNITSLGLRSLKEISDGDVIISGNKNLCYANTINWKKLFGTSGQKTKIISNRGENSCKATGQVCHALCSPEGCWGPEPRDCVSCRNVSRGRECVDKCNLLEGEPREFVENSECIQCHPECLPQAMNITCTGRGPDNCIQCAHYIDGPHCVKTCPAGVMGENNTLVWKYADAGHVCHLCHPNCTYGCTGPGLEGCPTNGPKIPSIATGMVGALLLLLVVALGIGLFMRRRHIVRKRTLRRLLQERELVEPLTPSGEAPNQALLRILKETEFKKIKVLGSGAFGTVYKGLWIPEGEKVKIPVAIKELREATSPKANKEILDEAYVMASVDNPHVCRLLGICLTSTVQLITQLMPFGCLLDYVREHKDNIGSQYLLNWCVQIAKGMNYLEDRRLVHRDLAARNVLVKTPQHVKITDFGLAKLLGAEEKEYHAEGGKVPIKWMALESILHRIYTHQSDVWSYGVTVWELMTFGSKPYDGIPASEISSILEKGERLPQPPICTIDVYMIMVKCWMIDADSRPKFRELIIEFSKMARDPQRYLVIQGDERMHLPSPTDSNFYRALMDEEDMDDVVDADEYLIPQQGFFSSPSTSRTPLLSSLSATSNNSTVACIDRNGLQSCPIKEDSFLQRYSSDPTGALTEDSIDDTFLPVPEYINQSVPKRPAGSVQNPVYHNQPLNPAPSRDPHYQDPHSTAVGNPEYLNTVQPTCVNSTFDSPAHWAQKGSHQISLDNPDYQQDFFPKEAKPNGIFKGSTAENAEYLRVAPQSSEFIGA

[8] = biological target: Follistatin-related protein 3 (Homo sapiens) (UniProt O95633); assay: FSTL3 binders on small-molecule microarrays, primary screen, biochemical, small-molecule microarray, 635 nm fluorescence (AID 1105); settings: FSTL3 binding, higher = more signal;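 further: score merges emission near 667 nm and signal to noise per printed spot across three slides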
Follistatin-related protein 3 (Homo sapiens), sequence (O95633 whole entry, looked up): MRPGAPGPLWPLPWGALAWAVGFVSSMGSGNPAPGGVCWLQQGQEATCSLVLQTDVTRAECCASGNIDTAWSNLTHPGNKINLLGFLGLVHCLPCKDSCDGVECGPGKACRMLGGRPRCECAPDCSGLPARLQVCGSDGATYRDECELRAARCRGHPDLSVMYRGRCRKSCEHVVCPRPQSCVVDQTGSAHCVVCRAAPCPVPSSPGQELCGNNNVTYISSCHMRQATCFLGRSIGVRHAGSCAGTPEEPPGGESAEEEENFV

[9] = biological target: Dickkopf-related protein 1 (Homo sapiens) (UniProt O94907); assay: DKK1 binders on small-molecule microarrays, primary screen, biochemical, small-molecule microarray, 635 nm fluorescence scan (AID 1106); settings: DKK1 binding, higher = more signal;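 further: score merges emission near 667 nm with signal to noise over three replicate slides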
Dickkopf-related protein 1 (Homo sapiens), sequence (O94907 whole entry, looked up): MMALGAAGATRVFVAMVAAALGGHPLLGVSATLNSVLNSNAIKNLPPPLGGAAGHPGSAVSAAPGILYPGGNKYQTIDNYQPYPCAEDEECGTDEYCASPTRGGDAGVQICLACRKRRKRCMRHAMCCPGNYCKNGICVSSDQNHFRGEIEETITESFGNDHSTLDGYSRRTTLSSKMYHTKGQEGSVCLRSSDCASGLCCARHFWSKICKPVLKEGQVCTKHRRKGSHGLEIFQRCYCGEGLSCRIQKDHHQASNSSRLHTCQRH

[10] = tested on: Inhibin beta A chain (activin A); assay: INHBA (activin A) binders on microarrays, primary screen, biochemical, small-molecule microarray, 635 nm fluorescence scan (AID 1107); settings: small-molecule microarray binding, higher = more signal;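 further: mouse activin A protein probed at 4.33 µg/mL on printed slides; score merges bound-protein fluorescence near 667 nm with spot signal-to-noise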
[11] = tested on: Human papillomavirus type 1a protein E7 (residues 44-93); assay: HPV1a E7 fragment binders on microarrays, primary screen, biochemical, small-molecule microarray, residues 44-93, 635 nm fluorescence (AID 1108); settings: small-molecule microarray binding, fluorescence 635 nm; higher = more signal;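 further: E7 fragment applied at 1 µg/mL in TBST for 1 h at 4 C; score combines spot fluorescence with its signal to noise ratio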
[12] = modulators of HCV replicon luciferase signal, primary screen, HCV replication inhibitor project, Huh7 cells, luciferase reporter (AID 1109); settings: 48 h, higher = more signal;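 further: huh7 hepatoma cells harbouring a luciferase neomycin HCV replicon reporter; luciferase luminescence as measure of HCV replicon replication; test concentration not given here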
[13] = biological target: Left-right determination factor 2 (Homo sapiens) (UniProt O00292); assay: LEFTY2 binders on small-molecule microarrays, primary screen, biochemical, small-molecule microarray, 635 nm fluorescence scan (AID 1110); settings: LEFTY2 binding, higher = more signal
Left-right determination factor 2 (Homo sapiens), sequence (O00292 whole entry, looked up): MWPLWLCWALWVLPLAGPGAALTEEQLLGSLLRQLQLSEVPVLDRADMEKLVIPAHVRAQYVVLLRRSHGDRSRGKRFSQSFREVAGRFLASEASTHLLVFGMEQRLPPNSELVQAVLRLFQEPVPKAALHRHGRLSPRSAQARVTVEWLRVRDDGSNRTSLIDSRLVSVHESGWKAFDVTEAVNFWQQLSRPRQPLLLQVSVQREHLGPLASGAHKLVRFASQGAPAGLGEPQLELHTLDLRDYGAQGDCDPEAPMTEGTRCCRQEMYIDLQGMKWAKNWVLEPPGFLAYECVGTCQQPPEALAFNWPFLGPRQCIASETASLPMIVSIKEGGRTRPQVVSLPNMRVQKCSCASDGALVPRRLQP

[14] = biological target: Calmodulin-1 (Homo sapiens) (UniProt P0DP23); assay: CALM1 binders on microarrays, EGTA buffer, profiling panel, biochemical, small-molecule microarray, Cy5-labelled CALM1 (AID 1111); settings: Cy5-CALM1 binding fluorescence, higher = more signal;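 further: labelled calmodulin applied in Tris saline Tween buffer holding calcium plus EGTA and DTT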
[15] = biological target: Calmodulin-1 (Homo sapiens) (UniProt P0DP23); assay: calcium-bound CALM1 binders on microarrays, profiling panel, artefact control for SMM control-protein annotation, biochemical, small-molecule microarray, Cy5-labelled CALM1, plus calcium (AID 1112); settings: Cy5-CALM1 binding fluorescence, higher = more signal;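 further: score merges spot fluorescence with signal to noise from triplicate slides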
[16] = small-molecule microarray binders of probe aWnt5a, primary screen, biochemical, biotinylated probe, 635/667 nm fluorescence (AID 1113); settings: higher = more signal;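 further: score merges 667 nm fluorescence intensity with signal-to-noise per printed feature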
[17] = small-molecule microarray binders of probe aShh, primary screen, biochemical, biotinylated probe, 635/667 nm fluorescence (AID 1114); settings: higher = more signal;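 further: probe is biotin-labelled aShh protein from a stem cell growth factor screen; measures binding of labelled protein to compounds printed on the slide; score merges feature fluorescence at 667 nm with signal-to-noise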
[18] = small-molecule microarray binders of probe aNog, primary screen, biochemical, biotinylated probe, 635/667 nm fluorescence (AID 1115); settings: higher = more signal;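 further: probe is biotinylated aNog protein used at 0.15 µg/mL for 1 h at 4 C; z-score combines 667 nm fluorescence of each spot with its signal to noise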
[19] = biological target: Torsin-1A-interacting protein 1 (Homo sapiens) (UniProt Q5JTV8); assay: LAP1 binders from COS7 cell lysate, primary screen, small-molecule microarray, 635/667 nm fluorescence (AID 1116); settings: COS7-hLAP1 lysate binding, 635 nm fluorescence, higher = more signal
Torsin-1A-interacting protein 1 (Homo sapiens), sequence (Q5JTV8 whole entry, looked up): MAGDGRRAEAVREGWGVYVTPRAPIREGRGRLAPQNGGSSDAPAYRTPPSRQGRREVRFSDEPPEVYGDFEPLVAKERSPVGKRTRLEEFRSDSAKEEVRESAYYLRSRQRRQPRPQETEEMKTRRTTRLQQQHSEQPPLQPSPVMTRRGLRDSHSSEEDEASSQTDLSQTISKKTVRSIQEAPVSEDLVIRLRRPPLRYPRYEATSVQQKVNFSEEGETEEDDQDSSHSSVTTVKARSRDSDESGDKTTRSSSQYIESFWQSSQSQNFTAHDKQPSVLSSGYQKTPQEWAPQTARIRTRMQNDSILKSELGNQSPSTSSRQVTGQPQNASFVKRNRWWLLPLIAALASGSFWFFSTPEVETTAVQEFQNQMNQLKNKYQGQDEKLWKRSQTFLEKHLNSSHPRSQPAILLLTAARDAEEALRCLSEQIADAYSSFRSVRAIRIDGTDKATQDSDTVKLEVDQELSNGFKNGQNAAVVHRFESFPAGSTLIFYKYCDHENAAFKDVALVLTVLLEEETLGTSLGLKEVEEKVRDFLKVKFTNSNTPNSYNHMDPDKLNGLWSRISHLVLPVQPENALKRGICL

[20] = biological target: Alpha-bungarotoxin (Bungarus multicinctus) (UniProt P60615); assay: alpha-bungarotoxin binders on microarray, profiling panel, artefact control for SMM control protein annotation, biochemical, small-molecule microarray, Alexa647 label, 635/667 nm fluorescence (AID 1117); settings: alpha-BTX-A647 binding fluorescence, higher = more signal
Alpha-bungarotoxin (Bungarus multicinctus), sequence (P60615 whole entry, looked up): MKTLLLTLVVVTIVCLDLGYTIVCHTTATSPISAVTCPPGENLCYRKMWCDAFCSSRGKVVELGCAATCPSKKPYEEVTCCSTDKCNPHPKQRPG

Row | Structure (SMILES) | composite z-score [1] | composite z-score [2] | composite z-score [3] | z-score [4] | composite z-score [5] | composite z-score [6] | composite z-score [7] | composite z-score [8] | composite z-score [9] | composite z-score [10] | composite z-score [11] | z-score [12] | composite z-score [13] | composite z-score [14] | composite z-score [15] | composite z-score [16] | composite z-score [17] | composite z-score [18] | composite z-score [19] | composite z-score [20]
1 | CCN1C(=O)[C@H]2[C@H]3[C@H](O)[C@H](O)CC(=NOC[C@@H](C)[C@H](OCc4ccccc4)C(C)C)[C@@H]3CC[C@H]2C1=O | 1.16 | -0.035 | -0.171 | 0.879 (inactive) | 0.405 | 0.254 | 0.108 | 0.284 | 0.132 | 0.359 | 0.306 | -1.47 | 0.358 | 0.809 | 0.484 | -0.133 | -0.262 | 0.124 | 0.329 | 0.234
2 | COC(=O)C1=C(C)N(Cc2ccccc2)[C@]23O[C@](C(=O)OC)(C(=O)N2[C@@H]1c1ccccc1)[C@H]1CCOC(=O)[C@H]13 | 0.539 | 0.057 | -0.733 | -0.236 (inactive) | 1.1 | 0.466 | 0.482 | 0.63 | 0.971 | 0.521 | 0.0415 | 0.233 | 0.548 | -0.348 | -0.832 | -0.0482 | -0.0769 | 0.171 | 0.333 | 0.0003
3 | CN1C(=O)[C@@]2(CCC(=O)OC(C)(C)C)N=C(c3ccc(OCCCO)cc3)O[C@H]2c2ccccc21 | 1.26 | 0.0179 | 0.457 | -0.0334 (inactive) | 0.788 | 1.33 | 0.181 | 0.529 | -0.0485 | 1.03 | 1.29 | -2.9 | -0.057 | 0.878 | -0.304 | -0.096 | 0.137 | -0.539 | 0.558 | 0.721
4 | O=C1C[C@@H](O)[C@@H](O)[C@@H]2[C@@H]3C(=O)N(Cc4ccc5c(c4)OCO5)C(=O)[C@@H]3CC[C@@H]12 | 0.27 | -0.159 | -0.562 | 0.706 (inactive) | 0.715 | 0.45 | 0.428 | 0.675 | 0.78 | 0.365 | -0.0301 | -0.644 | 0.796 | -0.504 | -0.56 | -0.0405 | 0.0278 | -0.239 | 0.441 | 0.0541
5 | CCN1C(=O)[C@H]2[C@H]3[C@H](O)[C@H](O)CC(=NO[C@@H]4O[C@H](CO)[C@@H](O)[C@H](O)[C@H]4O)[C@@H]3CC[C@H]2C1=O | 0.562 | -0.291 | -0.233 | -0.448 (inactive) | -0.584 | -1.42 | -0.831 | -0.534 | -0.0655 | 0.613 | -2.4 | 0.26 | -0.251 | -0.665 | -0.813 | -0.18 | -0.545 | -0.1 | -0.442 | -0.479
6 | C=CC[C@@H]1C=C[C@H](ON=C[C@@H](OC)[C@H](C)C=CCC(=O)OC)[C@@H](CO)O1 | -0.433 | -0.0759 | -0.615 | 0.653 (inactive) | 0.423 | 0.306 | -0.0453 | 0.343 | 0.17 | 0.496 | 0.241 | -0.581 | 0.283 | -0.67 | -1.65 | -0.0222 | -0.0035 | -0.526 | 0.848 | -0.741
7 | O=C1[C@H]2[C@H]3[C@H](O)[C@H](O)CC(=NOCc4ccccc4)[C@@H]3CC[C@H]2C(=O)N1Cc1ccccc1 | -0.935 | -0.206 | -0.571 | -0.491 (inactive) | 0.43 | 0.75 | 0.453 | 0.58 | 0.544 | -0.359 | 0.813 | 0.427 | 0.509 | 0.675 | -0.374 | -0.197 | 0.214 | 0.144 | 0.102 | 0.159
8 | CCN1C(=O)[C@H]2[C@H]3[C@H](O)[C@H](O)CC(=NOCc4ccccc4)[C@@H]3CC[C@H]2C1=O | 0.119 | 0.214 | -0.585 | -1.02 (inactive) | 0.302 | 0.478 | 0.33 | 0.51 | 0.267 | 0.383 | 0.515 | -0.0462 | 0.609 | 0.36 | -0.467 | -0.0819 | -0.349 | -0.551 | 0.138 | 0.29
9 | COCCOC(=O)N1C(=O)[C@@]2(c3cc(C#CCNC(N)=O)ccc31)[C@H](c1ccccc1OCCO)N1[C@H](c3ccccc3)[C@H](c3ccccc3)OC(=O)[C@H]1[C@@H]2C(=O)N1CCN(c2ncccn2)CC1 | 1.61 | 0.376 | 0.702 | -0.099 (inactive) | 1.15 | 0.375 | 0.315 | 0.623 | 0.0239 | 1.35 | 0.648 | -0.672 | 0.377 | 0.821 | 0.749 | 0.0326 | -0.108 | -0.105 | 1.01 | 2.14
10 | CCCC[C@@H](O)C1=C(C)C[C@H]2C(=O)N(Cc3ccccc3)C(=O)[C@H]2[C@H]1CO | 0.222 | -0.407 | -0.494 | 0.0445 (inactive) | 0.264 | -0.0254 | 0.464 | 0.449 | 0.524 | 0.899 | -0.101 | 0.156 | 0.521 | -0.349 | -0.611 | -0.0478 | -0.0553 | -0.158 | 0.503 | -0.227
11 | NC(=O)NCC#Cc1ccc2c(c1)[C@]1(C(=O)N2)[C@H](c2ccc(O)cc2)N2[C@H](c3ccccc3)[C@H](c3ccccc3)OC(=O)[C@H]2[C@@H]1C(=O)N1CCCCCCC1 | 1.08 | 1.8 | 1.08 | 0.445 (inactive) | 0.593 | -0.018 | 0.356 | 1.28 | 0.408 | 1.4 | 1.19 | -0.421 | 0.258 | 0.822 | 0.675 | 0.338 | 0.462 | -0.623 | 2.42 | 1.34
12 | O=C1O[C@@H](c2ccccc2)[C@@H](c2ccccc2)N2[C@@H](c3ccc(OCCO)cc3)[C@]3(C(=O)Nc4ccccc43)[C@@H](C(=O)N3CCN(c4ncccn4)CC3)[C@H]12 | 1.4 | 0.556 | -0.0223 | -0.0125 (inactive) | 0.69 | 1.22 | 0.774 | 1.23 | 0.886 | 0.38 | 1.35 | -2.4 | 0.773 | 0.0357 | -0.355 | -0.0685 | 0.0044 | 0.751 | 0.96 | 1.53
13 | O=C1[C@H]2[C@H]3[C@H](O)[C@H](O)CC(=NO[C@@H]4O[C@H](CO)[C@@H](O)[C@H](O)[C@H]4O)[C@@H]3CC[C@H]2C(=O)N1Cc1ccccc1 | 0.133 | -0.195 | -0.269 | -0.847 (inactive) | 0.503 | -0.817 | 0.331 | -0.0746 | -0.0034 | -1.43 | 0.33 | 0.506 | 0.792 | -0.225 | -1.24 | -0.136 | 0.225 | -0.433 | 0.392 | -0.187
14 | CC(=O)OC[C@H]1O[C@@H](ON=C(C)CCN2CCc3nc(-c4ccccc4)c(-c4ccccc4)cc3C2)[C@H](OC(C)=O)[C@@H](OC(C)=O)[C@@H]1OC(C)=O | 0.625 | -0.119 | -0.413 | 0.522 (inactive) | 0.917 | 1.22 | 0.525 | 0.979 | 0.525 | -0.0877 | 1.32 | -2.07 | 0.687 | 0.328 | -0.697 | 0.0215 | -0.0362 | -0.295 | 0.358 | 0.74
